The values that follow come from PubChem BioAssay (NCI).

Among the test systems are NCI-H226 lung; NCI-H322M lung; HOP-62 NSCLC; NCI-H460 lung; HOP-92 NSCLC; NCI-H522 lung; A549/ATCC NSCLC; 786-0 renal; COLO 205 colon; DU-145 prostate.
What all share (assay): NCI-60 one-dose screen, 48 h (100 = growth as untreated, 0 = no growth, -100 = all killed)
What all share (conditions): 10 µM unless noted

About 83,000 compounds went through this panel and 20% of them were active in at least one assay; those are over-represented in the sample as a whole.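 Assay: single dose, 48 h. Readout: percent growth (0 = no net growth; negative = cell death). Active: <10.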 Values without a mark were called inactive. Calls of active or inactive are those of the source.

With `N#Cc1nc(-c2ccccc2)oc1N1CC[C@@H](CO)C1`, the growth in the experiment on NCI-H226 lung was 94%; in the experiment with NCI-H322M lung it was 93.8%; in the experiment with HOP-62 NSCLC it was 102%; in the experiment with NCI-H460 lung, 99.7%; with HOP-92 NSCLC, 98.5%; with NCI-H522 lung, 95.1%. In addition, the growth with A549/ATCC NSCLC was 101%; with 786-0 renal, 103%; with COLO 205 colon, 106%; in the experiment on DU-145 prostate it was 100%.
`O=C(CN1CCOCC1)NNc1ncnc2ccccc12`: the growth with NCI-H226 lung is 107%; in the experiment with NCI-H322M lung it was 102%; in the experiment with HOP-62 NSCLC, 115%; with NCI-H460 lung it was 108%; in the experiment with NCI-H522 lung, -61% (active); with A549/ATCC NSCLC, 105%. In addition, the growth is 58.9% in the experiment with 786-0 renal, 102% with COLO 205 colon and 102% with DU-145 prostate.
Regarding `COc1ccc([C@@H]2c3[nH]c4ccccc4c3CC3C(=O)N(C4CCN(Cc5c(F)cccc5F)CC4)CC(=O)N32)c(OC)c1` (stereo partly drawn), the growth was 57% [5.26 µM] with NCI-H226 lung; 83.4% [5.26 µM] with NCI-H322M lung; 54.8% [5.26 µM] in the experiment with HOP-62 NSCLC; 65.7% [5.26 µM] with NCI-H460 lung; 18.8% [5.26 µM] in the experiment with HOP-92 NSCLC; 67.6% [5.26 µM] in the experiment with NCI-H522 lung. The growth was 50% [5.26 µM] with A549/ATCC NSCLC, -35.9% [5.26 µM] (active) with 786-0 renal, 58.3% [5.26 µM] in the experiment on COLO 205 colon and 70.7% [5.26 µM] with DU-145 prostate.
Take `Cc1cc2nc3c4cc(Cl)ccc4n(CC(=S)NCCN(C)C)c3nc2cc1C`: the growth in the experiment on NCI-H226 lung was -60.4% (active); with NCI-H322M lung it was 40.1%; in the experiment on HOP-62 NSCLC it was 50.1%; with NCI-H460 lung, -90.2% (active); in the experiment with HOP-92 NSCLC, -6.84% (active); in the experiment on NCI-H522 lung, -49.4% (active). The growth was -69.9% (active) in the experiment with A549/ATCC NSCLC, -95.6% (active) in the experiment with 786-0 renal, -39% (active) in the experiment on COLO 205 colon and -51.6% (active) with DU-145 prostate.
As to `COc1cc(-c2nc3ccc(-c4nnc(SCC(=O)Nc5ccc(C(C)=O)cc5)o4)cc3[nH]2)cc(OC)c1OC`, the growth with NCI-H226 lung was 105%; with NCI-H322M lung it was 99.5%; with HOP-62 NSCLC, 98.7%; with NCI-H460 lung, 103%; with HOP-92 NSCLC, 92.5%; in the experiment with NCI-H522 lung, 99.5%. Also, the growth in the experiment on A549/ATCC NSCLC is 99.9%; with 786-0 renal it was 106%; in the experiment with COLO 205 colon it was 110%; in the experiment with DU-145 prostate, 115%.
As to `O=C1Nc2ccccc2Oc2ccc(S(=O)(=O)CC3CO3)cc21` (stereo not drawn), the growth was 95.7% in the experiment on NCI-H226 lung; 93.7% in the experiment with NCI-H322M lung; 101% with HOP-62 NSCLC; 79.5% in the experiment with NCI-H460 lung; 88.8% in the experiment on HOP-92 NSCLC; 32.8% in the experiment with NCI-H522 lung. For the same molecule, the growth with A549/ATCC NSCLC was 77.2%; in the experiment with 786-0 renal, 98.1%; in the experiment on COLO 205 colon, 50.1%; with DU-145 prostate, 61.2%.
As for `CN(C)c1ccc(/C=C2\Cc3c(F)ccc(Br)c3C2=O)cc1`, the growth in the experiment on NCI-H226 lung is 76.3%; with NCI-H322M lung, 85.6%; with HOP-62 NSCLC, 91.5%; with NCI-H460 lung, 88.7%; in the experiment on HOP-92 NSCLC it was 91.5%; with NCI-H522 lung, 96.1%. In addition, the growth in the experiment on A549/ATCC NSCLC was 94.1%; in the experiment on 786-0 renal, 98.2%; in the experiment with COLO 205 colon, 98.1%; with DU-145 prostate, 97.5%.
As to `Clc1ccc2c(OCCCN3CCOCC3)c3oc4ccccc4c3nc2c1`, the growth was 33.7% in the experiment with NCI-H226 lung; 36% in the experiment with NCI-H322M lung; 63.6% in the experiment with HOP-62 NSCLC; 10.5% with NCI-H460 lung; 45.3% in the experiment on HOP-92 NSCLC; 29% in the experiment with NCI-H522 lung. Further, the growth in the experiment on A549/ATCC NSCLC was 33.5%; in the experiment on 786-0 renal, 27.4%; with COLO 205 colon, 12.8%; in the experiment on DU-145 prostate it was 22.9%.
Consider `CN1CCN(Cc2ccc(NC(=O)c3cncc(C#Cc4cnc5ccc(N6CCSCC6)nn45)c3)cc2C(F)(F)F)CC1`, for which the growth was -24.7% (active) in the experiment on NCI-H226 lung; -23.9% (active) with NCI-H322M lung; -31.1% (active) in the experiment with HOP-62 NSCLC; -46.6% (active) in the experiment on NCI-H460 lung; -75.4% (active) with NCI-H522 lung; -24.5% (active) in the experiment with A549/ATCC NSCLC. In addition, the growth with 786-0 renal was -77.7% (active); with COLO 205 colon it was -87.9% (active); with DU-145 prostate it was -83.2% (active).
With `Clc1ccc2c(NCCCN3CCOCC3)c3oc4ccccc4c3nc2c1`, the growth in the experiment with NCI-H226 lung was 45.3%; with NCI-H322M lung, 37.8%; in the experiment with HOP-62 NSCLC it was 66.5%; with NCI-H460 lung, 13.8%; in the experiment on HOP-92 NSCLC it was 48.7%; in the experiment with NCI-H522 lung it was 43.1%. In addition, the growth is 44.3% in the experiment with A549/ATCC NSCLC, 28.3% with 786-0 renal, 29.9% in the experiment with COLO 205 colon and 31.3% in the experiment on DU-145 prostate.
Turning to `CCN(CC)c1ccc(C=O)c(OCc2cn(CC(=O)Nc3ccc(Cl)cc3)nn2)c1`, the growth with NCI-H226 lung is 77.5%; in the experiment on NCI-H322M lung it was 94.9%; with HOP-62 NSCLC it was 89.9%; in the experiment on NCI-H460 lung, 52%; in the experiment on HOP-92 NSCLC, 81.4%; in the experiment with NCI-H522 lung, 80.9%. The growth with A549/ATCC NSCLC is 87.9%; in the experiment on 786-0 renal, 72.9%; in the experiment on COLO 205 colon, 111%; in the experiment with DU-145 prostate, 81%.
As for `CSc1ccc2c(c1)N(C(=O)/C(C#N)=C/c1c[nH]c3ccccc13)c1ccccc1S2`, the growth with NCI-H226 lung is 50.4%; with NCI-H322M lung, 86.1%; in the experiment with HOP-62 NSCLC, 59.9%; in the experiment on NCI-H460 lung, 45.5%; in the experiment on HOP-92 NSCLC, 44.1%; in the experiment on NCI-H522 lung, 5.48% (active). The growth was 47.3% in the experiment on A549/ATCC NSCLC, 50% with 786-0 renal, 40.8% in the experiment on COLO 205 colon and 51.3% in the experiment with DU-145 prostate.
On to `COc1cc(OC)c(C2C(Cl)C(=O)N2Nc2ncnc3ccccc23)cc1OC` (stereo not drawn), for which the growth in the experiment on NCI-H226 lung was 90.3%; in the experiment with NCI-H322M lung, 92.3%; with HOP-62 NSCLC, 100%; in the experiment with NCI-H460 lung, 107%; in the experiment with HOP-92 NSCLC it was 102%; with NCI-H522 lung, 94.2%. The growth was 105% in the experiment on A549/ATCC NSCLC, 98.6% with 786-0 renal, 125% with COLO 205 colon and 109% in the experiment with DU-145 prostate.
`COc1ccc(/C=N/NC(=O)c2[nH]c3ccc(Br)cc3c2-c2ccccc2)o1`: the growth with NCI-H226 lung is 49.7%; in the experiment with NCI-H322M lung it was 44.2%; in the experiment with HOP-62 NSCLC, 47.6%; in the experiment with NCI-H460 lung it was 0.221% (active); with HOP-92 NSCLC, 33.2%; in the experiment with NCI-H522 lung it was -54.6% (active). The growth with A549/ATCC NSCLC is 30.4%; with 786-0 renal it was 13.3%; in the experiment on COLO 205 colon it was -47.8% (active); in the experiment on DU-145 prostate it was 20%.
